# Bioassay records as filed in PubChem BioAssay.
# Avidin fluor – green autofluorescence of compounds with avidin beads – biophysical, 488/530 nm, flow cytometry, artefact control, profiling panel; 220,000 compounds, 0.38% hits; fluorescence (KMESF) at 10 µM; compound fluorescence 488/530 nm; hits give high values; AID 1775, 2009; in the data active = fluorescence above about 47
# RGS16-Gao HTS – modulators of RGS16 binding to Galphao, primary screen, biochemical, human proteins, multiplexed bead flow cytometry; Regulator of G-protein signaling 16 (Homo sapiens) + Guanine nucleotide-binding protein …; bead-based flow cytometry RGS16-Galphao binding, fluorescence; actives lie on both sides; binding response (% of control), % at 10 µM; 220,000 compounds, 0.38% hits;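 also: Galphao activated by GDP with aluminum fluoride before binding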
# RGS4-Gao reg – modulators of RGS4 binding to Galphao, primary screen, biochemical, multiplexed bead flow cytometry. Guanine nucleotide-binding protein G(o) subunit alpha (Homo sapiens), P09471. actives lie on both sides. binding response (% of control), % at 10 µM. 220,000 compounds, 0.33% hits. AID 1415, 2008; in the data active = binding response below about 49% or above about 150%; inactive = in between;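 also: fluorescent Galphao activated with aluminum fluoride binding bead-coupled RGS4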
# Target sequence (P09471 whole entry, looked up): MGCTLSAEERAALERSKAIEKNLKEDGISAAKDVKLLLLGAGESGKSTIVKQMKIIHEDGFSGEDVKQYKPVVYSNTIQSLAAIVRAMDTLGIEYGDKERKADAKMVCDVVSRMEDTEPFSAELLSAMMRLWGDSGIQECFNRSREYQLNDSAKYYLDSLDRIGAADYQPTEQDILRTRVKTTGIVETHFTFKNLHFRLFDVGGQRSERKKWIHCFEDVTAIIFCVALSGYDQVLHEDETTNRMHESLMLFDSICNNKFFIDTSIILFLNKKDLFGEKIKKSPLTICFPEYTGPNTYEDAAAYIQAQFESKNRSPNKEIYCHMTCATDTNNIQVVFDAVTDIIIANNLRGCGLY
# RGS7-Gao reg – RGS7-Galphao binding modulators, primary screen, biochemical, multiplexed bead flow cytometry | Guanine nucleotide-binding protein G(o) subunit alpha (Homo sapiens), P09471 | actives lie on both sides | binding response (% of control), % at 10 µM | 220,000 compounds, 0.35% hits | AID 1439, 2008; in the data active = binding response below about 49% or above about 150%; inconclusive = no clear call, values can overlap the other calls; inactive = in between;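 also: fluorescent Galphao held in activated GDP-AlF4 state binding bead-coupled RGS7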
# RGS8-Gao reg – RGS8-Galphao binding modulators, primary screen, biochemical, multiplexed bead flow cytometry; response (percent of control binding), % at 10 µM; actives lie on both sides; 220,000 compounds, 0.34% hits; in the data active = response below about 60% or above about 140%; inactive = in between;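 also: Galphao activated as the GDP aluminium fluoride complex binding bead-coupled RGS8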
# GSH fluor – compound fluorescence on glutathione beads, profiling panel, artefact control, biophysical, 488/530 nm, flow cytometry; AID 1776, 2009; fluorescence (KMESF) at 10 µM; GSH beads flow cytometry, compound fluorescence 488/530 nm; hits give high values; 190,000 compounds, 0.25% hits; in the data active = fluorescence above about 89;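 also: glutathione beads carrying GST-tagged Bcl family fusion proteins plus one bare bead set; values are compound well signal with DMSO vehicle wells as background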
# RGS4-Gao HTS – modulators of RGS–Galpha-o binding, primary screen, biochemical, multiplexed beads, flow cytometry, RGS4/7/8/16/19. multiplexed bead flow cytometry. 1,600 compounds, 99% hits. RGS4–Galpha-o binding response, % at 10 µM. AID 1504, 2009. shares compounds with RGS16-Gao HTS;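 also: fluorescently labeled Galpha-o bound to GDP with aluminium fluoride binding biotinylated RGS beads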
# Avidin counter – disruption of biotin probe capture by avidin, counter-screen for RGS protein interaction modulators, biochemical, flow cytometry, bead-based | shares compounds with RGS16-Gao HTS | streptavidin beads, fluorescein-biotin binding | inhibition, % at 10 µM | 1,700 tested, under 10 active;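 active = inhibition above 50%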;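 also: median green fluorescence of gated singlet beads compared with DMSO control wells; 0% = DMSO wells and 100% = complete loss of bead fluorescence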
# RGS8-Gao single – RGS8-Galphao binding modulators, confirmation, biochemical, multiplexed bead flow cytometry, single concentration; AID 1836, 2009; binding response (% of control), % at 10 µM; bead-based flow cytometry RGS8-Galphao binding, fluorescence; actives lie on both sides; shares compounds with RGS16-Gao HTS; 1,700 compounds, 3% hits; in the data active = binding response below about 72% or above about 130%; inactive = in between;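 also: Galphao activated as GDP AlF4 complex before binding bead RGS8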
# RGS7-Gao confirm – RGS7-Galphao binding modulators, confirmation, biochemical, multiplexed bead flow cytometry, single concentration. AID 1837, 2009. shares compounds with RGS16-Gao HTS. response (percent of control binding), % at 10 µM. bead-based flow cytometry RGS7-Galphao binding; actives lie on both sides. 1,700 compounds, 7.8% hits; in the data active = response below about 75% or above about 130%; inactive = in between;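 also: fluorescent Galphao activated with GDP and aluminum fluoride binding bead-coupled RGS7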
# RGS16-Gao single – modulators of RGS16-Galphao protein binding, confirmation, biochemical, single concentration, multiplexed bead flow cytometry | AID 1838, 2009 | 1,700 compounds, 4% hits | shares compounds with RGS16-Gao HTS | response (% of control binding), % at 10 µM | bead-based flow cytometry; actives lie on both sides; in the data active = response below about 74% or above about 130%; inactive = in between;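 also: Galphao activated as the GDP aluminium fluoride complex binding bead-coupled RGS16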
# RGS4-Gao single – modulators of RGS4-Galphao protein binding, confirmation, biochemical, single concentration, multiplexed bead flow cytometry. 1,700 compounds, 4% hits. binding response (% of control), % at 10 µM. shares compounds with RGS16-Gao HTS. actives lie on both sides. AID 1840, 2009; in the data active = binding response below about 74% or above about 130%; inactive = in between
# RGS19-Gao conf – regulators of RGS19-Galphao binding, confirmation, biochemical, single point, multiplexed bead flow cytometry; shares compounds with RGS16-Gao HTS; bead-based flow cytometry RGS19-Galphao binding; actives lie on both sides; response (percent of control binding), % at 10 µM; 1,700 compounds, 5% hits; AID 1841, 2009; in the data active = response below about 50% or above about 160%; inactive = in between;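 also: 100% = no compound control and 0% = blank background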
# Target sequence (P09471 whole entry, looked up): as above
# Target sequence (P49795 whole entry, looked up): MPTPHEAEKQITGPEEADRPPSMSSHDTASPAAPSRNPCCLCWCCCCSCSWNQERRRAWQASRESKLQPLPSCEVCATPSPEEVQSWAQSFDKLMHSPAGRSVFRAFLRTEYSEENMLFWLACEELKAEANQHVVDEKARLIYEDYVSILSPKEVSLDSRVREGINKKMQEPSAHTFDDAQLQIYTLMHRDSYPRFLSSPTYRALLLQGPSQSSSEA
# Numbers without * were called inactive; ? = inconclusive; / = not tested or not shown; [ ] = another dose, or the depositor's remark. Shown are actives, neighbours in structure and some others; about 1.2% of the full set was active somewhere. Unless noted, no rule for the calls is given here.
SMILES,Avidin fluor,RGS16-Gao HTS,RGS4-Gao reg,RGS7-Gao reg,RGS8-Gao reg,GSH fluor,Avidin counter,RGS8-Gao single,RGS7-Gao confirm,RGS16-Gao single,RGS4-Gao single,RGS19-Gao conf,others
Cc1c(NC(=O)COC(=O)c2ccccc2Cl)c(=O)n(-c2ccccc2)n1C,10,104,97,100,105,17,/,/,/,/,/,/,
CCC(C)NS(=O)(=O)c1ccc(OCC(=O)NCc2ccccn2)cc1 (stereo not given),16,107,104,110,102,14,/,/,/,/,/,/,
Nc1cc2nc3ccccc3oc-2cc1=O,6,93,97,?,97,/,/,/,/,/,/,/,
NS(=O)(=O)c1ccc(CCNC(=O)c2cccc(OC(F)F)c2)cc1,11,97,97,98,99,70,/,/,/,/,/,/,
COc1ccc(NC(=O)Nc2nnc(-c3ccccc3SCc3ccccc3)s2)cc1,/,/,/,/,/,33,0,103,104,105,103,104,
Cc1c(C(=O)NC(=S)Nc2ccc(N3CCOCC3)cc2)cccc1[N+](=O)[O-],9,185,109,109,121,13,/,/,/,/,/,/,
COc1ccc(NC(=O)CCCn2c(=O)oc3ccccc32)cc1Cl,7,8.8*,88,89,71,7,/,/,/,/,/,/,RGS4-Gao HTS=88*
Cc1[nH]cnc1CSCc1ccc(Cl)cc1,3,192*[activator],134,134,147*[activator],10,-2,114,117,111,113,98,RGS4-Gao HTS=134*
Cc1ccc(N2CCN(CCc3nc4cc(NS(C)(=O)=O)ccc4n3C)CC2)cc1,9,278,120,120,147*[activator],64,0,106,101,109,104,98,RGS4-Gao HTS=120*
CC(C)N1CCc2c(sc(NC(=O)c3nc4ccccc4s3)c2C(N)=O)C1,11,108,105,101,104,12,/,/,/,/,/,/,
CCOC(=O)N1CCC(NC(=O)CSc2cc(=O)n(C)c3ccccc23)CC1,11,241,110,111,140*[activator],28,-9,109,113,109,112,114,RGS4-Gao HTS=110*
Cc1cc(C)cc(OCC(=O)OCC(=O)Nc2c(C)n(C)n(-c3ccccc3)c2=O)c1,11,145,145,153*[activator],139,14,1,103,100,101,102,98,RGS4-Gao HTS=145*
CCOC(=O)/C(=N/Nc1ccc(C)cc1)S(=O)(=O)c1ccc(Cl)cc1,15,109,105,102,101,13,/,/,/,/,/,/,
Cc1nonc1CN(C)C(=O)CC1C(=O)NCCN1Cc1ccccc1C(F)(F)F (stereo not given),9,95,92,91,94,50,/,/,/,/,/,/,
Cc1csc(NC(=O)CSc2nnc(CCNC(=O)c3ccc(Cl)c(Cl)c3)n2C)n1,/,/,/,/,/,35,-1,100,100,100,102,95,
Cc1[nH]c2ccccc2c1/C=N/NC(=S)NC(C)C,16,118,125,176*[activator],102,18,2,108,259*[activator],149*[activator],184*[activator],230*[activator],RGS4-Gao HTS=125*
Cn1c(N2CCCC2)nc2c1c(=O)n(Cc1ccc(Cl)cc1)c(=O)n2C,/,/,/,/,/,44,2,100,98,101,103,99,
COc1ccccc1C(=O)C1CCCN(C(=O)CCc2ccccn2)C1 (stereo not given),3,91,97,89,94,10,/,/,/,/,/,/,
CC1CCC2(CC1)NC(=S)N(c1ccccc1)N2 (stereo not given),125*,105,140,171*[activator],102,10,0,94,94,92,95,98,RGS4-Gao HTS=140*
CC(=O)C1=C(O)C(=O)N(Cc2ccccc2)C1c1cccs1 (stereo not given),171*,106,119,202*[activator],101,68,-1,99,94,99,99,100,RGS4-Gao HTS=119*
Cc1ccc(NC(=O)C2CC(=O)Nc3ncnn32)cc1Cl (stereo not given),7,95,98,?,101,/,/,/,/,/,/,/,
O=C(N/N=C/c1cn(-c2ccccc2)nc1-c1cccnc1)c1cccnc1,62*,104,112,174*[activator],103,11,1,100,105,103,101,107,RGS4-Gao HTS=112*
O=C(C(Cc1ccccc1)n1cccc1)N1CCCCCC1 (stereo not given),13,88,96,97,99,12,/,/,/,/,/,/,
CC(=O)NC(Cc1cccc(C)c1)C(=O)NC1CCN(C(=O)c2ccc([N+](=O)[O-])cc2)CC1 (stereo not given),10,130,107,103,110,11,/,/,/,/,/,/,
Cc1cc(/C=C(\C#N)C(=O)NCc2cccs2)c(C)[nH]1,15,108,108,110,103,22,/,/,/,/,/,/,
CC(C)(C)Nc1nc(Oc2ccc(=O)n(-c3ccccc3)n2)nc(N2CCOCC2)n1,/,/,/,/,/,17,-1,100,103,101,101,98,
O=C(O)CSc1c2c(nc3cc(C(=O)NCCN4CCOCC4)ccc13)CCC2,4,104,99,?,100,/,/,/,/,/,/,/,
CC(C)n1c(NCCO)nc2ccccc21,7,49,49*,37*,57*,13,3,104,96,100,100,98,
CCN(c1ccc(N=Cc2c(O)n(Cc3ccc(OC)cc3)c(=O)c3ccccc23)cc1)C(C)C,19,120,124,163*[activator],103,155*,2,116,309*[activator],194*[activator],221*[activator],473*[activator],RGS4-Gao HTS=124*
CCCc1nc(SCC(=O)c2ccc(OC)cc2)c2ccccc2n1,/,/,/,/,/,20,2,102,105,104,103,106,
